# Screening results as filed in PubChem BioAssay.
# Rows were chosen to be rich in hits. Some 12% of all compounds tested hit in one or more screens of this group.
# G9a inh = qHTS Assay for Inhibitors of Histone Lysine Methyltransferase G9a; Potency, µM (doses to about 102 µM), for the others: at the highest dose activity, negative = inhibition, most hits filed as inhibitors; AID 504332, 2011; hit rate 8.8% among 350,000; Histone-lysine N-methyltransferase EHMT2 (Homo sapiens), Q96KQ7; G9a H3K9 monomethylation, AlphaScreen, 2 h; further: on the % scale 0 is the no-effect control and ±100 the full control effect; nearly all actives have a fitted effect of over 75% in size
# Target sequence (Q96KQ7 913-1193 limits assumed): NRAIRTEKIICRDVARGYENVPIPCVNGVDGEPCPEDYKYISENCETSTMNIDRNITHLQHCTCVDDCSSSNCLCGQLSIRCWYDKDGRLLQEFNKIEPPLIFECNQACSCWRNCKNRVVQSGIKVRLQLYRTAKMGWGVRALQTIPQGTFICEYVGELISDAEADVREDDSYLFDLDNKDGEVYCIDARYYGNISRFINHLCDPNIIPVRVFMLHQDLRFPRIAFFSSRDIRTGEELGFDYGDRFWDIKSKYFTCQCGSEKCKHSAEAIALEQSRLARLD
#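 Step 1: enzyme (final 20 nM) with compound, 15 min RT. Step 2: substrate peptide 500 nM and SAM 20 uM, 2 h RT. Step 3: anti-H3K9me1 antibody and AlphaScreen beads, 10 min, then plate read.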
# BAZ2B inh = qHTS Assay for Inhibitors of BAZ2B. AID 504333, 2011. AlphaScreen BAZ2B-H3K14Ac peptide displacement. hit rate 4.4% among 360,000. Potency, µM (series often up to 114 µM), inactives show at the highest dose activity change, negative = inhibition, usual class: inhibitors. Bromodomain adjacent to zinc finger domain protein 2B (Homo sapiens), Q9UIF8; further: on the % scale 0 is the no-effect control and ±100 the full control effect; nearly all actives have a fitted effect of over 60% in size
#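 In this displacement format the biotinylated H3(5-23) peptide acetylated at Lys14 serves as ligand at 50 nM, with BAZ2B at 50 nM in PBS pH 7.4 containing 0.01% Tween-20. Donor and acceptor beads are 10 ug/mL final.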
# L3MBTL1 block = qHTS Assay for the Inhibitors of L3MBTL1; Lethal(3)malignant brain tumor-like protein 1 (Homo sapiens), Q9Y468; AlphaScreen L3MBTL1–H3K9me1 peptide binding; Potency, µM (doses to about 57.1 µM), for the others: at the top dose activity, negative = inhibition, most hits filed as inhibitors; hit rate 0.66% among 230,000; AID 485360, 2010; further: on the % scale 0 is the no-effect control and ±100 the full control effect; nearly all actives have a fitted effect of over 60% in size
#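 Displacement of a biotinylated histone H3(1-15) peptide monomethylated at Lys9 (75 nM) from L3MBTL1 (50 nM) was measured by AlphaScreen after a 30 min room-temperature compound incubation; cefsulodin titration served as intraplate control.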
# Sfp inh = qHTS Assay for Inhibitors of Bacillus subtilis Sfp phosphopantetheinyl transferase (PPTase). Biochemical Sfp PPTase activity, qHTS. Potency, µM, for the others: largest response in the series, negative = inhibition, hits mostly inhibitors. hit rate 3.5% among 310,000. AID 1490, 2009;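 further: the enzyme is Sfp with the accession as filed and its product quenches rhodamine fluorescence; 0% = enzyme reaction without inhibitor and -100% = no enzyme wells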
#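 Sfp 15 nM + cpd, 15 min RT; start w/ rhodamine-CoA 5 uM, BHQ-2-YbbR 12.5 uM (final); 50 mM Hepes pH 7.6, 10 mM MgCl2, 0.01% NP-40, 0.01% BSA; read 525/598 nm at 0 and 30 min.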
# HP1b chromo inh = HTS for Inhibitors of HP1-beta Chromodomain Interactions with Methylated Histone Tails; Chromobox protein homolog 1 (Homo sapiens), P83916; AlphaScreen HP1-beta / biotin-H3K9me3 peptide binding; Potency, µM (highest dose often 114 µM), for inactives: top-dose activity change, negative = inhibition, hits mostly inhibitors; hit rate 0.56% among 390,000; further: nearly all actives have a fitted effect of over 70% in size
# Target sequence (P83916 whole entry, looked up): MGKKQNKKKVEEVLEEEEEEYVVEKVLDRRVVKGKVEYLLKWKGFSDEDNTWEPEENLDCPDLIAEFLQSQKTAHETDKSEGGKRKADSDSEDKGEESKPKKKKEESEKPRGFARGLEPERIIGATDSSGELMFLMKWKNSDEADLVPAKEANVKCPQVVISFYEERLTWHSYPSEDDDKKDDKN
#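 HP1-beta protein (50 nM final) preincubated 30 min at room temperature with biotinylated H3(1-18)K9me3 peptide (50 nM) in PBS pH 7.4, 0.01% Tween-20, then compound added for 30 min. AlphaScreen streptavidin donor/nickel chelate acceptor beads (10 ug/mL final), 30 min dark, luminescence read.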
# JMJD2A Tudor inh = qHTS Assay for Inhibitors of JMJD2A-Tudor Domain | Lysine-specific demethylase 4A (Homo sapiens), O75164 | AlphaScreen JMJD2A-Tudor / H3K4me3 peptide binding | Potency, µM (highest dose often 114 µM), without a hit: top-dose activity change, negative = inhibition, usual class: inhibitors | hit rate 4.4% among 390,000 | AID 504339, 2011; further: on the % scale 0 is the no-effect control and ±100 the full control effect; nearly all actives have a fitted effect of over 50% in size
# Starred values were filed as active, the others as inactive; ? = inconclusive; . = not tested or not shown; ! = a repeat was not active; [ ] = remark or other dose. The call rests on the fitted dose curve; in most records, active means well fitted curve in the direction sought with a large enough effect; inconclusive means small, poorly fitted or top-dose-only effect, or another doubt; inactive means no such curve, though single readings can be large; an effect the other way counts as inactive or inconclusive. Potency means the concentration at half of the fitted maximal effect.
SMILES,G9a inh,BAZ2B inh,L3MBTL1 block,Sfp inh,HP1b chromo inh,JMJD2A Tudor inh
Cc1ccc(S(=O)(=O)NCC(c2ccc(N(C)C)cc2)N2CCc3ccccc32)cc1C (stereo not given),5.6µM*,6.3µM*,.,.,-24%,7.1µM*
CCn1ccc2cc(S(=O)(=O)N3CCCN(C(=O)NCCOC)CC3)ccc21,-4%[59 µM],5%,.,.,26%[57 µM],5%
O=[N+]([O-])c1cc(-c2ccc(/C=N/c3nc4ccccn4c3-c3ccco3)o2)ccc1Cl,13µM*,45µM*,.,?,-17%,?
CCS(=O)(=O)c1nn2c(N)c(/C=C3/C=CC(=O)C(OC)=C3)c(=O)nc2s1,?,-7%,3%,14%,12%,-20%
N#C/C(=C(\O)c1ccco1)c1ccccn1,?,-6%,-2%,-1%,37%,?
Cc1c(Cl)cccc1NC(=O)CCN1C(=O)NC(C)(C)C1=O,50µM*,-5%,-4%,.,49%,2%
COc1ccc(-c2nc(SCC(=O)Nc3cccc(C(C)=O)c3)n[nH]2)cc1,-16%[59 µM],3%,.,.,34%[57 µM],3%
Cc1ccc(C(=O)NCc2cccc(C(F)(F)F)c2)cc1S(=O)(=O)N1CCCCC1,6%,8%,4%,.,28%,8%
O=C(CSc1ccc(-c2ccco2)nn1)NCc1ccc(F)cc1,45µM*,1%,0%,?,13%,-9%
CCOC(=O)c1nonc1NC(C)=O,16%[59 µM],7%,8%,28%,47%,-9%[57.1 µM]
N#Cc1ccc(C(=O)Nc2cc(S(=O)(=O)Nc3ccc(Cl)cc3)ccc2N2CCCCC2)cc1,7.1µM*,-23%,2%,22µM*,?,?
Cc1sc(NC(=S)NC(=O)CCc2ccccc2)c(C(N)=O)c1C,?,-8%,4%,-21%,-5%,-13%
CCOc1ccc(-c2nc(CSCC(=O)NC3CC3)c(C)o2)cc1,-3%[0.0925 µM],-8%,.,12%,23%,-19%
CCOC(=O)c1c(NC(=O)COc2ccccc2OCC)sc2c1CC(C)(C)NC2(C)C,?,-4%,-10%,.,-7%,-33%
CCN(CC(=O)Nc1ccccc1C(F)(F)F)C(=O)/C=C/c1ccc(Cl)c([N+](=O)[O-])c1,18µM*,-5%,3%,.,20%,-14%
COc1ccccc1OCC(=O)Nc1ccc2c(c1)n(C)c(=O)n2C,?,56µM*,.,-3%,29%,-6%
N=C1N(c2ccccc2)C(=S)C(=Nc2ccccc2)N1c1ccccc1,.,.,.,.,45µM*,25µM*
Nc1c(C(=O)NC2CCCC2)sc2nc(-c3cccs3)ccc12,-48%[2.33 µM],4%,.,45µM*,52%,-7%
COC(=O)c1ccc(CNC(=O)CSc2nc3ccccc3[nH]2)cc1,40µM*,-2%,.,18%,20%,2%
C=C(NCc1ccccc1)c1ccccc1O,5%[12.7 µM],.,.,5%,.,.
O=c1cc(-c2ccc(O)cc2)oc2cc(O[C@H]3OC(CO)C(O)C(O)C3O)cc(O)c12 (stereo not given in full),-37%[2.33 µM],.,.,6%,.,.
Cc1ccc(C(C(=O)NC(C)(C)C)N(CC2CCCO2)C(=O)Cn2nnc(-c3ccc(C)o3)n2)cc1 (stereo not given),45µM*,-10%,-2%,56µM*,-1%,-21%
CC(=O)c1cccc(NC(=O)CN2C(=O)CC(c3ccc(C)cc3C)=Nc3ccccc32)c1,?,-28%,.,.,-2%,?
O=C(CNC(=O)c1ccccc1F)NCCCN1CCCC1=O,3%[59 µM],0%,5%,.,32%,2%
COc1cc2c(cc1OC)C(c1cc(OC)c(OC)cc1[N+](=O)[O-])N(C(C)=O)CC2 (stereo not given),71µM*,-2%,.,-4%,35%,-4%
SMILES,G9a inh,BAZ2B inh,L3MBTL1 block,Sfp inh,HP1b chromo inh,JMJD2A Tudor inh
CC(=O)Nc1cccc(NC(=O)C(=O)NCC(c2ccco2)N2CCc3ccccc32)c1 (stereo not given),50µM*,50µM*,-14%,.,?,56µM*
Cc1cc(C)n(-c2nc(C)c(C)c(=O)n2CC(=O)Nc2ccc(Cl)c(Cl)c2)n1,4.5µM*,-8%,.,.,29%,-16%
Cc1ccc(CN2CCN(/N=C/c3ccc(C(=O)O)cc3)CC2)c(C)c1,?,?,-8%,14%,8%,-11%
N#C/C=C1/NC(=O)c2ccccc2S1,45µM*,?,-10%,7%,16%,-24%
CCOc1cc(C2CC(=O)NC3=C2C(=O)C(C(=O)OC)C(C)C3)cc(Br)c1O (stereo not given),45µM*,-7%,1%,50µM*,18%,-15%
COc1ccc(N2CC(O)=C(c3nc(-c4ccc(F)cc4)cs3)C2=N)cc1Cl,23%,-3%,6%,-23%,-6%,40µM*
COc1ccc(S(=O)(=O)NCC(c2ccco2)N2CCc3ccccc32)cc1 (stereo not given),?,?,-11%,.,?,?
CN(C)c1ccc(NC(=O)CSc2nc3ccccc3c(=O)n2C2CCCCC2)cc1,7.9µM*,10µM*,?,21%,?,7.9µM*
Cc1ccc(NC(=O)/C=C\C(=O)N(c2ccc(C(C)C)cc2)C(C(=O)NCc2ccco2)c2ccc(Cl)cc2)cc1 (stereo not given),?,-17%,.,.,24%,-28%
Cc1nnsc1C(=O)NNc1c(Cl)cccc1Cl,8.9µM*,4%,9%,-1%,33%,-8%
COc1ccc(NC(=O)CCC(=O)N/N=C/c2ccc([N+](=O)[O-])s2)cc1,-6%[59 µM],?,-19%,6%,15%,-29%
CCCCNc1c(-c2cccc(-c3cc(C(C)=O)cs3)c2)nc2cc(C)ccn12,5%[2.33 µM],28µM*,-23%,.,-8%,?
COc1ccc(Cn2c(CO)cnc2SCc2cccc(C)c2)cc1,-34%[59 µM],?,.,.,11%[57 µM],-24%
COc1cccc(C(=O)NCC(c2ccc3c(c2)OCO3)N2CCN(c3ccc(F)cc3)CC2)c1 (stereo not given),45µM*,0%,-18%,.,-9%,?
c1ccc(NC(c2ccccc2)c2ccncc2)cc1 (stereo not given),32µM*,0%,3%,5%,57%,-10%
CCOC(=O)C1=C(C)N(c2ccccc2)C(=O)/C1=C\c1ccc(O)c(OC)c1,3.2µM*,?,.,6.3µM*,?,5µM*
O=c1ccc2c(-c3ccccc3)c3ccc(O)cc3oc-2c1,74%,15%,.,32µM*,?,-29%
CC(=O)Nc1ccc(NC(=O)CSc2nnc(NC(=O)C3CC(=O)N(c4ccc(F)cc4)C3)s2)cc1 (stereo not given),-10%,-14%,.,12%,27%,-1%
COc1ccc(NC(=O)C2CC(=O)n3ncnc3N2)cc1 (stereo not given),-8%[59 µM],1%,14%,18%,22%,-15%
CCn1c(=O)sc2cc(NS(=O)(=O)c3ccc(F)c(C)c3)ccc21,1%[59 µM],2%,.,.,38%,-5%
